Reference: the supplement of paper PMC11172423

What was measured:
[1] = system: Falciformispora senegalensis CBS197.79; assay: growth relative to untreated control; higher = less inhibition, active = 20 or less
How it was run: (§1)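 Hyphal fragments of M. mycetomatis MM55 or F. senegalensis CBS197.79 were suspended in colourless RPMI 1640 with L-glutamine and MOPS at 68–72% transmission at 660 nm. They were exposed in 96-well plates to compound at 100 or 25 µM for 7 days at 37 °C. Viability was read with MTS (2 h, 490 nm) or resazurin (600 nm). Growth is metabolic activity relative to the untreated growth control, both corrected with a medium-plus-dye blank.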

[2] = system: Madurella mycetomatis MM55; assay: as above
How it was run: as §1

Measured: growth

C[C@H](Cn1cnc2c(N)ncnc21)OCP(=O)(O)O
inactive: [1]; 25 µM 105% | [1]; 100 µM 107% | [2]; 25 µM 89.4% | [2]; 100 µM 81.3%

O=C(c1ccc(Nc2nccc(-c3ccc(Cl)cc3)n2)cc1)N1CC[C@@H](CO)C1
inactive: [1]; 25 µM 91.1% | [1]; 100 µM 89.6% | [2]; 25 µM 113% | [2]; 100 µM 117%

CCN(CC)CCOc1ccc(C(O)(Cc2ccc(Cl)cc2)c2ccc(C)cc2)cc1 (centres undefined)
active: [1]; 25 µM 7.03% | [1]; 100 µM 8.2% | [2]; 25 µM 3.26% | [2]; 100 µM 3.33%

Cc1c[nH]c(-c2cccc(C(=O)NC3CCC(CCN4CCc5ccc(C#N)cc5CC4)CC3)c2)n1 (centres undefined)
inactive: [1]; 25 µM 74.1% | [1]; 100 µM 92.9% | [2]; 25 µM 38.2% | [2]; 100 µM 88.4%

Cc1nc(NC2(c3ccc(C#N)cc3)CC2)nc(NCC2COC2)c1C
inactive: [1]; 25 µM 97.1% | [1]; 100 µM 96.2% | [2]; 25 µM 87.8% | [2]; 100 µM 22.3%

CC(C)(C)Nc1ncc2nc(Nc3cc(Cl)cc(C(F)(F)F)c3)n([C@H]3C[C@H](N)C3)c2n1
active: [1]; 100 µM 11.3% | [2]; 25 µM 7.82% | [2]; 100 µM 5.73%
inactive: [1]; 25 µM 50.9%

O=C(c1ccc(Nc2nccc(-c3ccc(Cl)cc3)n2)cc1)N1CCS(=O)(=O)CC1
inactive: [1]; 25 µM 80.5% | [1]; 100 µM 98.8% | [2]; 25 µM 76.8% | [2]; 100 µM 81.3%

CN(C)CCNC(=O)c1ccc(Nc2nccc(-c3ccc(Cl)c(Cl)c3)n2)cc1
active: [2]; 25 µM 5.83% | [2]; 100 µM 4.93%
inactive: [1]; 25 µM 24.5% | [1]; 100 µM 43.3%

COc1ccc2cc1Oc1ccc(cc1)C[C@H]1c3cc(c(OC)cc3CCN1C)Oc1c(OC)c(OC)cc3c1[C@H](C2)N(C)CC3
inactive: [1]; 25 µM 33.4% | [1]; 100 µM 20.6%
active: [2]; 25 µM 3.29% | [2]; 100 µM 3.62%

C=CC(C)(C)C1=C(O)C(=O)c2ccccc2C1=O
inactive: [1]; 25 µM 103% | [1]; 100 µM 101% | [2]; 25 µM 98.8% | [2]; 100 µM 164%

Clc1ccc(Nc2nc3cnc(NC4CC4)nc3n2C2CCNCC2)cc1Cl
inactive: [1]; 25 µM 76.9% | [1]; 100 µM 91.4% | [2]; 25 µM 73.7% | [2]; 100 µM 73%

C[C@H](NC(=O)c1cc2ccc(F)cc2[nH]1)c1ccccc1
inactive: [1]; 25 µM 91.5% | [1]; 100 µM 101% | [2]; 25 µM 83.1% | [2]; 100 µM 82.5%

CCCCN(CCCC)CCC(O)c1cc2c(Cl)cc(Cl)cc2c2cc(C(F)(F)F)ccc12 (centres undefined)
inactive: [1]; 25 µM 98.2% | [1]; 100 µM 106% | [2]; 25 µM 75.6% | [2]; 100 µM 77.3%

CO[C@H]1C[C@H](O[C@@H]2/C(C)=C/C[C@@H]3C[C@@H](C[C@]4(CC[C@H](C)[C@@H](C5CCCCC5)O4)O3)OC(=O)[C@@H]3C=C(C)/C(=N/O)[C@H]4OC/C(=C\C=C\[C@@H]2C)[C@]43O)O[C@@H](C)[C@@H]1O
inactive: [1]; 25 µM 97.5% | [1]; 100 µM 89.3% | [2]; 25 µM 88.8% | [2]; 100 µM 111%

CN(c1ncc2nc(Nc3cc(Cl)cc(C(F)(F)F)c3)n(C3CCNCC3)c2n1)C1CC1
active: [1]; 100 µM 12.3% | [2]; 100 µM 5.99%
inactive: [1]; 25 µM 90.9% | [2]; 25 µM 54.8%

O=C(NCc1ccco1)c1ccc2[nH]c(COc3ccc(C45CC6CC(CC(C6)C4)C5)cc3)nc2c1
inactive: [1]; 25 µM 97.5% | [1]; 100 µM 84.5% | [2]; 25 µM 87.5% | [2]; 100 µM 168%

Clc1ccc2ncc(-c3cccc(NC4CCNC4)n3)n2c1 (centres undefined)
inactive: [1]; 25 µM 92% | [1]; 100 µM 83.1% | [2]; 25 µM 78.8% | [2]; 100 µM 56.6%

CCO[C@@H]1[C@@H](OC)[C@H](C)O[C@@H](O[C@@H]2C[C@H]3CC[C@@H]4[C@@H](C=C5C(=O)[C@H](C)[C@@H](O[C@H]6CC[C@H](N(C)C)[C@@H](C)O6)CCC[C@H](CC)OC(=O)C[C@H]54)[C@@H]3C2)[C@@H]1OC
inactive: [1]; 25 µM 96.5% | [1]; 100 µM 85.7% | [2]; 25 µM 107% | [2]; 100 µM 128%

c1cc(N2CCC(CN3CCOCC3)CC2)c2sccc2n1
inactive: [1]; 25 µM 79% | [1]; 100 µM 32.1% | [2]; 25 µM 90.4% | [2]; 100 µM 31.4%

COc1cccc(-c2ccc(NC(=O)C3=C(C(=O)O)CCC3)c(F)c2)c1
inactive: [1]; 25 µM 109% | [1]; 100 µM 105% | [2]; 25 µM 76.1% | [2]; 100 µM 91.5%

O=C(NC1CCCc2c1[nH]c1ccc(Cl)cc21)c1ccccn1 (centres undefined)
inactive: [1]; 25 µM 107% | [1]; 100 µM 103% | [2]; 25 µM 35.3%
active: [2]; 100 µM 9.39%

CCCOc1ccc(C(F)(F)F)cc1NC(=O)c1nc2nccc(C)n2n1
inactive: [1]; 25 µM 91.7% | [1]; 100 µM 90% | [2]; 25 µM 62% | [2]; 100 µM 84.4%

CC[C@H](NC(=O)c1cc2c(F)cccc2[nH]1)c1ccccc1
active: [2]; 25 µM 8.07% | [2]; 100 µM 5.18%
inactive: [1]; 25 µM 77.9% | [1]; 100 µM 99%

COC(=O)N[C@H](C(=O)N[C@@H](Cc1ccccc1)[C@@H](O)CN(Cc1ccc(-c2ccccn2)cc1)NC(=O)[C@@H](NC(=O)OC)C(C)(C)C)C(C)(C)C
inactive: [1]; 25 µM 114% | [1]; 100 µM 108% | [2]; 25 µM 88.9% | [2]; 100 µM 105%

FC(F)(F)c1cc(Cl)cc(Nc2nc3cnc(NC4CCC4)cc3[nH]2)c1
active: [1]; 100 µM 10.8%
inactive: [1]; 25 µM 70.6% | [2]; 25 µM 109% | [2]; 100 µM 27%

Clc1cccc2cnsc12
inactive: [1]; 25 µM 96.1% | [1]; 100 µM 86.1% | [2]; 25 µM 125% | [2]; 100 µM 68.5%

CC[C@H](Nc1ncnc2[nH]cnc12)c1nc2cccc(F)c2c(=O)n1-c1ccccc1
inactive: [1]; 25 µM 98% | [1]; 100 µM 98.4% | [2]; 25 µM 103% | [2]; 100 µM 83.5%

O=C(OI(OC(=O)C(F)(F)F)c1ccccc1)C(F)(F)F
inactive: [1]; 25 µM 97.9% | [1]; 100 µM 93% | [2]; 25 µM 89.9% | [2]; 100 µM 182%

CCN(CC)CCNC(=O)c1ccc(NC(=O)c2cc3c(C)nn(-c4ccc(Cl)cc4)c3s2)cc1
inactive: [1]; 25 µM 58.4% | [1]; 100 µM 61.2% | [2]; 25 µM 59.2% | [2]; 100 µM 108%

CC(C)(C)NC(=O)N[C@H](C(=O)N1C[C@H]2[C@@H]([C@H]1C(=O)NC(CC1CCC1)C(=O)C(N)=O)C2(C)C)C(C)(C)C (some centres undefined)
inactive: [1]; 25 µM 103% | [1]; 100 µM 101% | [2]; 25 µM 103% | [2]; 100 µM 81.9%

C[C@@H]1CCCN1CCc1cc2cc(-c3ccc(C#N)cc3)ccc2o1
active: [1]; 100 µM 17.8% | [2]; 100 µM 4.57%
inactive: [1]; 25 µM 98.4% | [2]; 25 µM 71.7%

S=C(NCc1ccc2c(c1)OCO2)N1CCN(c2ncnc3c2oc2ccccc23)CC1
inactive: [1]; 25 µM 113% | [1]; 100 µM 106% | [2]; 25 µM 73.4% | [2]; 100 µM 77.9%

CC(CN1c2ccccc2Sc2ccccc21)N(C)C (centres undefined)
inactive: [1]; 25 µM 102% | [2]; 25 µM 77.8%
active: [1]; 100 µM 12.8% | [2]; 100 µM 3.58%

CCSC1CCCCC1NCCn1c(=O)oc2cccnc21 (centres undefined)
inactive: [1]; 25 µM 91.3% | [1]; 100 µM 90.9% | [2]; 25 µM 37.9% | [2]; 100 µM 93.1%

CC(C)NCc1cccc(-c2ccc(NC(=O)c3cccc(C#N)c3)cc2)c1
active: [2]; 100 µM 5.95%
inactive: [1]; 25 µM 86.2% | [1]; 100 µM 27.9% | [2]; 25 µM 87.5%

CCC(C)n1ncn(-c2ccc(N3CCN(c4ccc(OCC5COC(Cn6cncn6)(c6ccc(Cl)cc6Cl)O5)cc4)CC3)cc2)c1=O (centres undefined)
active: [2]; 25 µM 5.47% | [2]; 100 µM 4.46%
inactive: [1]; 25 µM 37.2% | [1]; 100 µM 81.1%

O=C(NCCN1CCCCC1)c1cncc(-c2ccc(Cl)c(Cl)c2)c1
inactive: [1]; 25 µM 95.7% | [1]; 100 µM 30.1% | [2]; 25 µM 52.1%
active: [2]; 100 µM 5.8%

O=C(Nc1cccc(-c2cc3nc(Nc4ccc(N5CCOCC5)cc4)ncc3[nH]2)c1)C1CC1
inactive: [1]; 25 µM 89.7% | [1]; 100 µM 85.2% | [2]; 25 µM 78.9% | [2]; 100 µM 72.6%

CCCCC(=O)N(Cc1ccc(-c2ccccc2-c2nn[nH]n2)cc1)[C@H](C(=O)O)C(C)C
inactive: [1]; 25 µM 103% | [1]; 100 µM 107% | [2]; 25 µM 82.1% | [2]; 100 µM 83.4%

C[C@@H](O[C@H]1OCCN(Cc2n[nH]c(O)n2)[C@H]1c1ccc(F)cc1)c1cc(C(F)(F)F)cc(C(F)(F)F)c1
active: [2]; 100 µM 5.09%
inactive: [1]; 25 µM 104% | [1]; 100 µM 103% | [2]; 25 µM 89.8%

O[C@@H](CNC[C@H](O)[C@H]1CCc2cc(F)ccc2O1)[C@@H]1CCc2cc(F)ccc2O1
active: [1]; 25 µM 5.42% | [1]; 100 µM 12.3% | [2]; 25 µM 5.79% | [2]; 100 µM 3.82%

CO/C=C(/C(=O)OC)c1ccccc1COc1c(C)c(-c2ccc(C)cc2C)nn1C
inactive: [1]; 25 µM 46.5%
active: [1]; 100 µM 15% | [2]; 25 µM 6.33% | [2]; 100 µM 10.3%

Cc1ccc(Cl)cc1NC(=O)c1c(-c2ccccc2Cl)noc1C
inactive: [1]; 25 µM 79.7% | [1]; 100 µM 80.1% | [2]; 25 µM 32.8% | [2]; 100 µM 131%

Cc1c(O)cccc1C(=O)N[C@@H](CSc1ccccc1)[C@H](O)CN1C[C@H]2CCCC[C@H]2C[C@H]1C(=O)NC(C)(C)C
inactive: [1]; 25 µM 107% | [1]; 100 µM 105% | [2]; 25 µM 83.9% | [2]; 100 µM 88.2%

CCN(CC)Cc1cc(Nc2ccnc3cc(Cl)ccc23)ccc1O
inactive: [1]; 25 µM 89.8% | [1]; 100 µM 88.3% | [2]; 25 µM 81.3% | [2]; 100 µM 43.4%

Nc1nc(C2CC2)cn1CC(O)c1ccc(Cl)cc1Cl (centres undefined)
inactive: [1]; 25 µM 86% | [1]; 100 µM 73.7% | [2]; 25 µM 83.6% | [2]; 100 µM 83.2%
